Source: PubChem
D2 ag-1: Beta-Arrestin HTS for Positive Allosteric Modulators of the Human D2 Dopamine Receptor: Agonists. activation, % (no concentration beside the values). actives 0.084% (n = 360,000). D(2) dopamine receptor (Homo sapiens), P14416. AID 624465, 2012. DiscoveRx PathHunter D2 beta-arrestin, luminescence, 90 min; 100% = 57 uM dopamine signal; in the data active = activation above about 40%; inconclusive = between about 15% and that limit
Target sequence (P14416 whole entry, looked up): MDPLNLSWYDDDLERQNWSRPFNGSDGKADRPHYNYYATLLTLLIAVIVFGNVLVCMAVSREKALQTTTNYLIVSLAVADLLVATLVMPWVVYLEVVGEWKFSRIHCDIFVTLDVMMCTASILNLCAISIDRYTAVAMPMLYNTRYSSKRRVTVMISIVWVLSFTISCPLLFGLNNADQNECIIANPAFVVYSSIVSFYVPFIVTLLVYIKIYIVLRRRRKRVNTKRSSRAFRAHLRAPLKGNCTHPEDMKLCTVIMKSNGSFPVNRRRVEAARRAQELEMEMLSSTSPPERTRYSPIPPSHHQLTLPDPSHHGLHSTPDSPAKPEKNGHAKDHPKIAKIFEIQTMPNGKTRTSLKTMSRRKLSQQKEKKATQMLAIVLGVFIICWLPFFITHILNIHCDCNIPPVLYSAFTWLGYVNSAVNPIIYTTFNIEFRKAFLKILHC
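DiscoveRx PathHunter D2 beta-arrestin cells (2,100/well) attached overnight, then compound-stimulated 90 min at 37 C in HBSS/10 mM HEPES/0.1% Tween-20 buffer; beta-galactosidase complementation read by luminescence after 1 h at ambient temperature. Dopamine 57 uM final (EC100) as control.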
D2 ag-2: HTS Assay for Allosteric Agonists of the Human D2 Dopamine Receptor: Primary Screen for Agonists; AID 485358, 2010; actives 0.53% (n = 340,000); D(2) dopamine receptor (Homo sapiens), P14416; HEK293 T-REx D2 cells, calcium flux agonist mode; activation, % at 2 µM;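 active = activation over 3 SD above normal in the single-dose calcium agonist read, cut at about 30% in these data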
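Tetracycline-induced HEK293 Trex cells with D2 receptor force-coupled to calcium signaling, plated overnight at 30 C and loaded with no-wash calcium dye. Calcium flux read kinetically for 180 s after compound addition; responses flag agonists.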
D2 PAM-1: Beta-Arrestin HTS for Positive Allosteric Modulators of the Human D2 Dopamine Receptor: Potentiators; D(2) dopamine receptor (Homo sapiens), P14416; DiscoveRx D2 beta-arrestin cells, luminescence, 90 min; 100% = 57 uM dopamine signal; potentiation, % (test concentration not listed); actives 0.23% (n = 360,000); AID 624464, 2012; in the data active = potentiation above about 50%; inconclusive = mostly about 30% to 49%
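PathHunter D2 cells, attached overnight at 37 deg C, received compound in DMSO plus dopamine at EC20 (50 nM final) for 90 min at 37 deg C. Beta-arrestin recruitment was read as luminescence after 1 h with detection reagent at ambient temperature.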
D2 antag: HTS Assay for Allosteric Antagonists of the Human D2 Dopamine Receptor: Primary Screen for Antagonists | actives 2% (n = 340,000) | HEK293 TREx D2 cells, calcium flux, dopamine EC80 | D(2) dopamine receptor (Homo sapiens), P14416 | inhibition, % at 10 µM; in the data active = inhibition above about 30%; inactive = below that, where a call was filed
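Measurement of antagonist activity uses fluorescent calcium dye in inducible HEK293 T-REx D2 cells: 10 s baseline, compound addition with 180 s read, EC80 dopamine addition with a further 180 s read.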
Anesthetic bind: qHTS Assay for Identification of Novel General Anesthetics; actives 0.074% (n = 350,000); apoferritin/1-aminoanthracene competitive binding, fluorescence; Ferritin light chain (Equus caballus), P02791; Potency, µM (highest dose often 77.5 µM), most hits filed as inhibitors; active = well fitted inhibition curve with a large enough effect; inconclusive = small, poorly fitted or top-dose-only effect; inactive = no such curve, though single readings can be large or run the other way; also: nearly all actives have a fitted effect of over 20% in size
Target sequence (P02791 2-175 limits assumed): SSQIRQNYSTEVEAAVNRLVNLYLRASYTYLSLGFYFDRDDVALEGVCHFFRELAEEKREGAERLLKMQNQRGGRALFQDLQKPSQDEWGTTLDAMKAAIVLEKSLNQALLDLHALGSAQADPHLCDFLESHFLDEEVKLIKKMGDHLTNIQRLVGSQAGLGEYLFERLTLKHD
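Probe: 1-aminoanthracene (50% saturated, PBS). Protein: horse-spleen apoferritin, 10 uM. Incubation: 10 min, room temperature. Detection: 380 nm excitation, 535 nm emission. Analysis: normalized response, four-parameter Hill.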
D2 PAM-2: HTS Assay for Positive Allosteric Modulators of the Human D2 Dopamine Receptor: Primary Screen for Potentiators; D(2) dopamine receptor (Homo sapiens), P14416; HEK293 T-REx D2, calcium flux, EC20 dopamine potentiation; potentiation, % at 10 µM; actives 0.34% (n = 340,000); AID 485347, 2010;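 active = potentiation over 3 SD above the plate norm, cut at about 30% in these data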
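Potentiation of an EC20 dopamine calcium response measured kinetically over 180 s, after a preceding 180 s compound-only read flagging agonists. Cells: inducible Hek293 Trex D2 line, 4000/well, cultured overnight at 30 C before dye loading.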
A number is an active result. In the library only some 2.5% were active in any assay of this set; here they are far more common.

Results for S=C(Nc1ccc(Oc2ccccc2)cc1)NC1CCCCC1 ?
D2 ag-1: inactive; D2 ag-2: inactive; D2 PAM-1: inactive; D2 antag: inactive; Anesthetic bind: inactive; D2 PAM-2: inactive

Results for O=C(CCCCC(=O)N1CCOCCOCCOCC1)OCc1ccccc1 ?
D2 ag-1: inactive; D2 ag-2: inactive; D2 PAM-1: inactive; D2 antag: inactive; Anesthetic bind: inactive; D2 PAM-2: inactive

Results for COc1ccc(C2=Nn3c(nc4sc(C(=O)Nc5cccc(C)c5)c(C)c4c3=O)SC2)cc1 ?
D2 ag-2: inactive; Anesthetic bind: inactive; D2 PAM-2: inactive

Results for Cc1csc2ncnc(NC3CCN(Cc4ccccc4)CC3)c12 ?
D2 ag-1: inactive; D2 ag-2: inactive; D2 PAM-1: inactive; D2 antag: 79; Anesthetic bind: inactive; D2 PAM-2: inactive

What do the screens show for `Cc1cc(C)n2nc(SCc3nnc(-c4ccccc4Br)o3)nc2n1`?
D2 ag-1: inactive; D2 ag-2: inactive; D2 PAM-1: inactive; D2 antag: inactive; Anesthetic bind: inactive; D2 PAM-2: 44

Results for COc1ccc(C(=O)NCC2OCCc3ccccc32)cc1OC (stereo unspecified) ?
D2 ag-1: inactive; D2 ag-2: inactive; D2 PAM-1: inactive; D2 antag: inactive; Anesthetic bind: inactive; D2 PAM-2: inactive

How did N#CC1=C(N)C2=C(N3CCCCC3)CCCC2C1(C#N)C#N (stereo unspecified) do in these assays?
D2 ag-1: inactive; D2 ag-2: inactive; D2 PAM-1: inactive; D2 antag: inactive; Anesthetic bind: inactive; D2 PAM-2: inactive

Results for O=C(CCc1ccccc1)N=C1SC2CS(=O)(=O)CC2N1c1cccc(F)c1 (stereo unspecified) ?
D2 ag-1: inactive; D2 ag-2: inactive; D2 PAM-1: inactive; D2 antag: inactive; Anesthetic bind: inactive; D2 PAM-2: inactive

How did C=CCC(CC=C)(NC(=O)c1cccc(C)c1)c1ccccc1 do in these assays?
D2 ag-1: inactive; D2 ag-2: inactive; D2 PAM-1: inactive; D2 antag: inactive; Anesthetic bind: inactive; D2 PAM-2: inactive

What do the screens show for `Cc1cccc(C)c1NC(=O)CN1C(=O)S/C(=C\c2cccn2-c2cccc(C(=O)O)c2)C1=O`?
D2 ag-1: inactive; D2 ag-2: inactive; D2 PAM-1: inactive; D2 antag: inactive; Anesthetic bind: inactive; D2 PAM-2: inactive

Results for COc1ccccc1OCc1ccc(C(=O)NN)o1 ?
D2 ag-1: inactive; D2 ag-2: inactive; D2 PAM-1: inactive; D2 antag: 76; Anesthetic bind: inactive; D2 PAM-2: inactive

Results for CC(C)(C)c1nc2c(C#N)c(-c3ccc(Cl)cc3)ccn2n1 ?
D2 ag-1: inconclusive; D2 ag-2: inactive; D2 PAM-1: 68; D2 antag: inactive; Anesthetic bind: inactive; D2 PAM-2: inactive

How did Cn1c(Cl)c(/C=N/OC(=O)c2ccc(Cl)cc2)c2ccccc21 do in these assays?
D2 ag-1: inactive; D2 ag-2: inactive; D2 PAM-1: inactive; D2 antag: 56.1; Anesthetic bind: inactive; D2 PAM-2: inactive

How did Oc1sc(C=Nc2ccccc2)c2ccccc12 do in these assays?
D2 ag-1: inactive; D2 ag-2: 36.4; D2 PAM-1: inactive; D2 antag: inactive; Anesthetic bind: inactive; D2 PAM-2: inactive

How did CC(C)(C)n1nc2c(c1NC(=O)Cc1ccc(F)cc1)CSC2 do in these assays?
D2 ag-1: inactive; D2 ag-2: inactive; D2 PAM-1: inactive; D2 antag: 35; Anesthetic bind: inactive; D2 PAM-2: inactive

How did CC1CCN(C(=S)NC(=O)c2ccco2)CC1 do in these assays?
D2 ag-1: inactive; D2 ag-2: inactive; D2 PAM-1: inactive; D2 antag: inactive; Anesthetic bind: inactive; D2 PAM-2: inactive

Results for O=C(CSc1nc(O)c(C2CCCCC2)c(=O)[nH]1)N1CCOCC1 ?
D2 ag-1: inactive; D2 ag-2: inactive; D2 PAM-1: inactive; D2 antag: 42.7; Anesthetic bind: inactive; D2 PAM-2: inactive

How did COC(=O)c1cc(S(=O)(=O)NCCCN2CCCC2=O)cn1C do in these assays?
D2 ag-1: inactive; D2 ag-2: inactive; D2 PAM-1: inactive; D2 antag: inactive; Anesthetic bind: inactive; D2 PAM-2: inactive

How did CC[C@@]1(C(=O)OC)N[C@H](CN(C)C(=O)c2ccc(C(C)(C)C)cc2)[C@@H]2C(=O)N(Cc3ccccc3)C(=O)[C@@H]21 do in these assays?
D2 ag-1: inactive; D2 PAM-1: inactive

Results for Cn1c(N2CCOCC2)c(/C=N/O)c2ccccc21 ?
D2 ag-1: inactive; D2 ag-2: inactive; D2 PAM-1: inactive; D2 antag: inactive; Anesthetic bind: inactive; D2 PAM-2: inactive

How did Cc1cc(/C=C2\NC(=S)N(C)C2=O)ccc1N1CCCC1 do in these assays?
D2 ag-1: inactive; D2 ag-2: 69; D2 PAM-1: inactive; D2 antag: 42; Anesthetic bind: inactive; D2 PAM-2: inactive

What do the screens show for `O=C(CNCc1cccs1)NC12CC3CC(CC(C3)C1)C2`?
D2 ag-1: inactive; D2 ag-2: inactive; D2 PAM-1: inactive; D2 antag: inactive; Anesthetic bind: inconclusive; D2 PAM-2: inactive

How did CN(C)CCNC(=O)CN1C(=O)COc2ccc(C(C)(C)C)cc21 do in these assays?
D2 ag-1: inactive; D2 ag-2: inactive; D2 PAM-1: inactive; D2 antag: 36; Anesthetic bind: inactive; D2 PAM-2: inactive

Results for Cc1ccc(NC(=O)/C=C/c2ccc([N+](=O)[O-])s2)c(C)c1 ?
D2 ag-1: inactive; D2 ag-2: inactive; D2 PAM-1: inactive; D2 antag: inactive; Anesthetic bind: inactive; D2 PAM-2: inactive

Results for COc1ccc(C(=O)N2c3ccccc3C(=O)OC2c2ccc3c(c2)OCO3)cc1 (stereo unspecified) ?
D2 ag-1: inactive; D2 ag-2: inactive; D2 PAM-1: inactive; D2 antag: inactive; Anesthetic bind: inactive; D2 PAM-2: inactive

What do the screens show for `CN1C(=O)SC(Nc2cccc3ccccc23)C1=O` (stereo unspecified)?
D2 ag-1: inactive; D2 ag-2: inactive; D2 PAM-1: inactive; D2 antag: inactive; Anesthetic bind: inactive; D2 PAM-2: inactive

What do the screens show for `O=C1CC(c2ccccc2)CC(=NCCO)/C1=C(\O)CCCN1C(=O)c2ccccc2C1=O` (stereo unspecified)?
D2 ag-1: inactive; D2 ag-2: inactive; D2 PAM-1: inactive; D2 antag: inactive; Anesthetic bind: inactive; D2 PAM-2: 50.9

Results for COc1cc(CNc2cccc(C(=O)O)c2)cc(Br)c1OCC(=O)NC(C)(C)C ?
D2 ag-1: inactive; D2 ag-2: inactive; D2 PAM-1: inactive; D2 antag: 59.7; Anesthetic bind: inactive; D2 PAM-2: inactive
